In PubChem BioAssay AID999 (SRMLSC, 2007):
A number with no mark means an inactive call.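 How the source made its calls: active means viability at or below 21.59%, 3 SD under the median of tested compounds; inactive means the rest.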

assay: viability loss in PTEN-deleted cells – cell-based, validation, diverse DP compound set (AID 999); settings: HCT116 PTEN-null viability, CellTiter-Glo, 60 h; at 10 µM; active compounds read low;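 further: 100% = median luminescence of untreated cell control wells and 0% = no signal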

SMILES	viability
COC(=O)c1cc2c(s1)-c1ccccc1OC2	97.4%
COC(=O)C1=C(C)NC(C)=C(C(=O)OCCNCc2ccccc2)C1c1cccc([N+](=O)[O-])c1 (centres undefined)	65.3%
O=C(O)c1ccccc1O	98.7%
CO[C@@H]1[C@@H](OC(N)=O)[C@@H](O)[C@H](Oc2ccc3c(O)c(NC(=O)c4ccc(O)c(CC=C(C)C)c4)c(=O)oc3c2C)OC1(C)C	88%
C=CC1(C)CC(=O)C2(O)C(C)(O1)C(OC(C)=O)C(O)C1C(C)(C)CCC(O)C12C (centres undefined)	85.5%
O=C1CCC(N2C(=O)c3ccccc3C2=O)C(=O)N1 (centres undefined)	96.8%
CN=C(NC#N)NCCSCc1nc[nH]c1C	99.4%
[O][C@H]1[C@@H](O)[C@@H](CO)O[C@@H](O[C@@H]2[C@@H]3OC[C@H]2O[C@H](O[C@@H]2[C@@H](O)[C@H](C[C@@H]4[C@@H]5OC[C@H]4O[CH][C@@H]5O)O[C@H](CO)[C@@H]2OS(=O)(=O)O)[C@@H]3OS(=O)(=O)O)[C@@H]1O	100%
O=c1[nH]cnc2ccccc12	82.7%
NCC(=O)N[C@@H](CCCN=C(N)N)C(=O)NCC(=O)N[C@@H](CC(=O)O)C(=O)N[C@@H](CC(N)=O)C(=O)N1CC[C@@H](C(=O)O)C1	98%
COc1ccc2c(c1)c(CC(=O)O)c(C)n2C(=O)c1ccc(Cl)cc1	105%
COc1ccc2cc1Oc1ccc(cc1)C[C@H]1c3c(cc4c(c3Oc3cc5c(cc3OC)CCN(C)[C@@H]5C2)OCO4)CCN1C	37.8%
Nc1c(N=Nc2ccc(-c3ccc(N=Nc4cc(S(=O)(=O)O)c5ccccc5c4N)cc3)cc2)cc(S(=O)(=O)O)c2ccccc12	86.5%
O=c1c(-c2ccc(O)cc2)coc2cc(O)cc(O)c12	87.8%
CN1CCN(C2Cc3ccccc3Sc3ccc(S)cc32)CC1 (centres undefined)	50.3%
CN(C)c1ccc(/C=C2\C(=O)Nc3ccccc32)cc1	86.2%
O=c1[nH]cc(F)c(=O)[nH]1	58.9%
C/C=C1/C2C=C(C)CC1(N)c1ccc(=O)[nH]c1C2 (centres undefined)	93.8%
CC1(COc2ccc(CC3SC(=O)NC3=O)cc2)CCCCC1 (centres undefined)	95.3%
